We go through eight compounds from ChEMBL document CHEMBL1961873, “Compounds: GSK PKIS; Assays: Nanosyn kinase panel” (2012).

A word on the inhibition: it is the change of the read-out against control, counted positive when it falls.

The target in test [1] is T1, Tyrosine-protein kinase receptor TYRO3 (Homo sapiens) (UniProt Q06418).
T1 sequence (whole entry): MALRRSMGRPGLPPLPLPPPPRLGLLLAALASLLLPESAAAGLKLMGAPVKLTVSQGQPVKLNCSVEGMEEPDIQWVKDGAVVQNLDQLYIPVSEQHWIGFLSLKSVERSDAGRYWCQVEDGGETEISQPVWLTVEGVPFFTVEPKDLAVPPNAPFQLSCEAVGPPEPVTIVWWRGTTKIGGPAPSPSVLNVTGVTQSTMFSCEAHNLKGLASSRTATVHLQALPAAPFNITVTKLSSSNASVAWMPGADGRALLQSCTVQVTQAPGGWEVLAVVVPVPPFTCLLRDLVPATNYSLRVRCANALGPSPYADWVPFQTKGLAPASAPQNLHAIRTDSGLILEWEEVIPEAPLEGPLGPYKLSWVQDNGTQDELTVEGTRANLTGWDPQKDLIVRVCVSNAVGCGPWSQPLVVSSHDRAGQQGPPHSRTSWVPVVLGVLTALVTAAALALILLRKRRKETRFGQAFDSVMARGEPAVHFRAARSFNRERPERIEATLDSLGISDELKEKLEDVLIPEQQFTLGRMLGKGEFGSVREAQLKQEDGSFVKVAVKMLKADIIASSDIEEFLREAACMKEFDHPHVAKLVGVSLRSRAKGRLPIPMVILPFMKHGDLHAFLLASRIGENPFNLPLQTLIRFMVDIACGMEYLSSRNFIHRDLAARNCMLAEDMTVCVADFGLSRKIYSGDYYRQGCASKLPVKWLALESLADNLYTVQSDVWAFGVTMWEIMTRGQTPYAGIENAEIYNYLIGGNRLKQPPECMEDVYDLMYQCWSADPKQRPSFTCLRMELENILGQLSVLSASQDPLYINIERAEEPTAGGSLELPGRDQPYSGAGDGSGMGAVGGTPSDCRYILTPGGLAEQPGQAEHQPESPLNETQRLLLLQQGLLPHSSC
Particulars: at 1 µM.

The target in test [2] is Tyrosine-protein kinase Yes (Homo sapiens) (UniProt P07947). Particulars: at 0.1 µM.
Chain of Tyrosine-protein kinase Yes (Homo sapiens) (P07947 2-543 limits assumed): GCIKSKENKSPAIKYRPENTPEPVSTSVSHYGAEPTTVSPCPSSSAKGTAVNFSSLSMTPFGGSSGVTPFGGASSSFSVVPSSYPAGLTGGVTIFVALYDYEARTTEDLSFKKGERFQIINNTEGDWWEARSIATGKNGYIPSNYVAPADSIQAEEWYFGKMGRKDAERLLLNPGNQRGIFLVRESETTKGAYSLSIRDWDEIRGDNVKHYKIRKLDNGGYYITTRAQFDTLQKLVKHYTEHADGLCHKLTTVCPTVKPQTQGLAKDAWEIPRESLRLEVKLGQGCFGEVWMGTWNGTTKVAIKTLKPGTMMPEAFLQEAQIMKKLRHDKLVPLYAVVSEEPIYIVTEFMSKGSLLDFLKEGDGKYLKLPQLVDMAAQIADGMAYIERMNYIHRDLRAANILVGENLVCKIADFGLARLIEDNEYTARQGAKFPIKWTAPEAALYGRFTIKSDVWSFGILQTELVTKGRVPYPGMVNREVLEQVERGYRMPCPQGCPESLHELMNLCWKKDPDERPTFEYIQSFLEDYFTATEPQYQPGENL
For test [3] the target is unchanged. Particulars: at 1 µM.
In test [4] the target is T2, Tyrosine-protein kinase ZAP-70 (Homo sapiens) (UniProt P43403).
T2 sequence (whole entry): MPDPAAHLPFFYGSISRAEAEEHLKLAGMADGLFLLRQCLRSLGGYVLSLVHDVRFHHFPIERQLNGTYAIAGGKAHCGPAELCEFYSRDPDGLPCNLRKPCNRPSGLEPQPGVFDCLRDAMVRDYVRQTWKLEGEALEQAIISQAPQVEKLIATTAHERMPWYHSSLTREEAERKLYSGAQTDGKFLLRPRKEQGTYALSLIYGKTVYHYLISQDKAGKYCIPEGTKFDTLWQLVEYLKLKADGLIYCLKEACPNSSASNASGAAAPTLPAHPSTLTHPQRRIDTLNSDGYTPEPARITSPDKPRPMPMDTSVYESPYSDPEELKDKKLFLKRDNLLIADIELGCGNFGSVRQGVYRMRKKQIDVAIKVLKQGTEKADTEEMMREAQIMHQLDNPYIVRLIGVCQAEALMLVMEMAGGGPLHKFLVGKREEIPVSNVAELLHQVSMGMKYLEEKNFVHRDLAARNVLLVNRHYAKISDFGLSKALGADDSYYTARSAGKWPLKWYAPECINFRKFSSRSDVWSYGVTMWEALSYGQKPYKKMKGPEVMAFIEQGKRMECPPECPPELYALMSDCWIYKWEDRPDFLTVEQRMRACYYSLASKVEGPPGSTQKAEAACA
Particulars: at 0.1 µM.

For test [5], the target named is T2, Tyrosine-protein kinase ZAP-70 (Homo sapiens). Particulars: at 1 µM.
Test [6] addresses Serine/threonine-protein kinase B-raf (Homo sapiens) (UniProt P15056). To be noted: at 0.1 µM.
For test [7] the target is unchanged. Particulars: at 1 µM.
The subject of test [8] is Serine/threonine-protein kinase B-raf (Homo sapiens), P15056 [V600E]. Particulars: at 0.1 µM.
The test system is the same in test [9]. Particulars: at 1 µM.
Test [10] has as its target RAF proto-oncogene serine/threonine-protein kinase (Homo sapiens) (UniProt P04049). Particulars: at 0.1 µM.
The target is the same in test [11]. Particulars: at 1 µM.
For test [12], the target named is T3, Interleukin-1 receptor-associated kinase 4 (Homo sapiens) (UniProt Q9NWZ3).
T3 sequence (whole entry): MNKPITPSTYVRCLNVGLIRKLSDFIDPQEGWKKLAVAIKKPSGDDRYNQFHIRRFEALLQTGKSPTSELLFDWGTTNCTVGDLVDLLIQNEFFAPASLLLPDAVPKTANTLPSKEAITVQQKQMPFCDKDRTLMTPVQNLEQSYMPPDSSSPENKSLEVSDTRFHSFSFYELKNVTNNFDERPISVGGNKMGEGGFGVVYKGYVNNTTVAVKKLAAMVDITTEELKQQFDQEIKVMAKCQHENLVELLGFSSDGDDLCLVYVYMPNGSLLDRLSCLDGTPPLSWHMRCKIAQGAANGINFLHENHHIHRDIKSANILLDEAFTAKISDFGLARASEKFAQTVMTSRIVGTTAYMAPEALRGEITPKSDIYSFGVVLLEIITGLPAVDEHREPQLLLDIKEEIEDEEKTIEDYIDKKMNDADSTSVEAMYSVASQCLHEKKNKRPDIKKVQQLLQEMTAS
Particulars: at 0.1 µM.

Test [13] deals with T3, Interleukin-1 receptor-associated kinase 4 (Homo sapiens). Particulars: at 1 µM.
The target of test [14] is Leucine-rich repeat serine/threonine-protein kinase 2 (Homo sapiens) (UniProt Q5S007). To be noted: at 0.1 µM.
Chain of Leucine-rich repeat serine/threonine-protein kinase 2 (Homo sapiens) (Q5S007 whole entry): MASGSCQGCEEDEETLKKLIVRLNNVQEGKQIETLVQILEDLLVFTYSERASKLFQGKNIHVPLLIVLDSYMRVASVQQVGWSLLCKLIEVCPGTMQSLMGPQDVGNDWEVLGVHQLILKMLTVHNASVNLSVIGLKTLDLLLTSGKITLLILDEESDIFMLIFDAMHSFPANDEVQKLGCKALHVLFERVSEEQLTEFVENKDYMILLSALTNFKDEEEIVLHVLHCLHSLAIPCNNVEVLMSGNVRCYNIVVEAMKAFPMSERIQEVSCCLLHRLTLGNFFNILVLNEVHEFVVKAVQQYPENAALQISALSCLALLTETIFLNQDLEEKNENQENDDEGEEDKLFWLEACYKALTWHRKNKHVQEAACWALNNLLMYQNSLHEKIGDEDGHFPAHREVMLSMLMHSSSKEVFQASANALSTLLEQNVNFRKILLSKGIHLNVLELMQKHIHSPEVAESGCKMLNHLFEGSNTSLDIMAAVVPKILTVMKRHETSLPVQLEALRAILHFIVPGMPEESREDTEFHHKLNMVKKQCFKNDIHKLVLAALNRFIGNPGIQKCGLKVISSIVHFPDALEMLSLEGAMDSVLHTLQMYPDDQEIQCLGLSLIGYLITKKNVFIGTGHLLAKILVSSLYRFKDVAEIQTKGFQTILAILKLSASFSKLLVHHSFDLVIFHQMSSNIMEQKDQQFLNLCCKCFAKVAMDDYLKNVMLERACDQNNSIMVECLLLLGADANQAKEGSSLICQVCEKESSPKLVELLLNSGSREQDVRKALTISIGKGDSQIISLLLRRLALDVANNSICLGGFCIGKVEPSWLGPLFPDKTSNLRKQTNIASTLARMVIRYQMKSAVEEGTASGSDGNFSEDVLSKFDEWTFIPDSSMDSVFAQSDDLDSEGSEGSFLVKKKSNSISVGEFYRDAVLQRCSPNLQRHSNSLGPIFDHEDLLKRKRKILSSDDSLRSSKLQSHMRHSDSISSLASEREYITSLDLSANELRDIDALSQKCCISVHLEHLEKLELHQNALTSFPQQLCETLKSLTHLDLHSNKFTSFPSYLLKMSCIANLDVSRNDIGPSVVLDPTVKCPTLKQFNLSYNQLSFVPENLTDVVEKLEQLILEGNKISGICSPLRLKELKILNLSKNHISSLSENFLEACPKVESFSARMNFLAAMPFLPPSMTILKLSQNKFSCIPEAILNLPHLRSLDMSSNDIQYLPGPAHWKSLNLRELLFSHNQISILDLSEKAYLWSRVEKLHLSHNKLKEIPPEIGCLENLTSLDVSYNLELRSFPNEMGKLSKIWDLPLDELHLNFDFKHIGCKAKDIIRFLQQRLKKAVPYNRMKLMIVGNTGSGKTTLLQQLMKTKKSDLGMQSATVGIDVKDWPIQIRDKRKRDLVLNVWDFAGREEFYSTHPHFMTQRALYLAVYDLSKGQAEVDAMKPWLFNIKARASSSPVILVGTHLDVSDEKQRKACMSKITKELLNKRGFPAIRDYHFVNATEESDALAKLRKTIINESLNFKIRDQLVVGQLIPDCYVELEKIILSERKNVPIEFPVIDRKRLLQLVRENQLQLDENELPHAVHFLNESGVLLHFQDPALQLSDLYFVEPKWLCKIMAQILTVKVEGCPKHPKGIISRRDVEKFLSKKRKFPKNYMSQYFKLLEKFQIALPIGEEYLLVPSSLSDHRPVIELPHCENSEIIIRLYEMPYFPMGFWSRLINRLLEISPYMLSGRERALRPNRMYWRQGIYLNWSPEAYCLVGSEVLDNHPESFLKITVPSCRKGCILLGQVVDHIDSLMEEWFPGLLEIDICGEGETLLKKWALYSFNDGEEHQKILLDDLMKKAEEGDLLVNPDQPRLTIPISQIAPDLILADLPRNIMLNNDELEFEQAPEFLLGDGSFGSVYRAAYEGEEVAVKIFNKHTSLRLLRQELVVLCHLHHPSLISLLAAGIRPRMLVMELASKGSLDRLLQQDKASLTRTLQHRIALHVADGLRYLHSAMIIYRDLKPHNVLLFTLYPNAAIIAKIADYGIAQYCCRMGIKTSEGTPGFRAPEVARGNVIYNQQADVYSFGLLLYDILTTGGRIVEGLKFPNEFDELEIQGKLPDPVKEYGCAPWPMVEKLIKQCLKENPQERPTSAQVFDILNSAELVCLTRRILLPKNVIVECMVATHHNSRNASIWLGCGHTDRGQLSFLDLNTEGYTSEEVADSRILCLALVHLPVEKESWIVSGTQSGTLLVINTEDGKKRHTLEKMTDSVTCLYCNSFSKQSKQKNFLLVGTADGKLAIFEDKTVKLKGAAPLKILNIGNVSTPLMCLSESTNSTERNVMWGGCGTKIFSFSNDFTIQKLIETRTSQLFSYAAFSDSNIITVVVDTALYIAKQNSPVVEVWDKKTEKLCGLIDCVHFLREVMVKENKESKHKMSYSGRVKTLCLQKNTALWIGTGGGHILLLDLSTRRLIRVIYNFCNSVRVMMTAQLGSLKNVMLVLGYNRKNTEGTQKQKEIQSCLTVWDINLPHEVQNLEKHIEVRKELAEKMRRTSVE
The target is the same in test [15]. Particulars: at 1 µM.
Test [16] has as its system Leucine-rich repeat serine/threonine-protein kinase 2 (Homo sapiens), Q5S007 [G2019S]. To be noted: at 0.1 µM.
Test [17] shares this test system. Particulars: at 1 µM.

Chain of RAF proto-oncogene serine/threonine-protein kinase (Homo sapiens) (P04049 whole entry): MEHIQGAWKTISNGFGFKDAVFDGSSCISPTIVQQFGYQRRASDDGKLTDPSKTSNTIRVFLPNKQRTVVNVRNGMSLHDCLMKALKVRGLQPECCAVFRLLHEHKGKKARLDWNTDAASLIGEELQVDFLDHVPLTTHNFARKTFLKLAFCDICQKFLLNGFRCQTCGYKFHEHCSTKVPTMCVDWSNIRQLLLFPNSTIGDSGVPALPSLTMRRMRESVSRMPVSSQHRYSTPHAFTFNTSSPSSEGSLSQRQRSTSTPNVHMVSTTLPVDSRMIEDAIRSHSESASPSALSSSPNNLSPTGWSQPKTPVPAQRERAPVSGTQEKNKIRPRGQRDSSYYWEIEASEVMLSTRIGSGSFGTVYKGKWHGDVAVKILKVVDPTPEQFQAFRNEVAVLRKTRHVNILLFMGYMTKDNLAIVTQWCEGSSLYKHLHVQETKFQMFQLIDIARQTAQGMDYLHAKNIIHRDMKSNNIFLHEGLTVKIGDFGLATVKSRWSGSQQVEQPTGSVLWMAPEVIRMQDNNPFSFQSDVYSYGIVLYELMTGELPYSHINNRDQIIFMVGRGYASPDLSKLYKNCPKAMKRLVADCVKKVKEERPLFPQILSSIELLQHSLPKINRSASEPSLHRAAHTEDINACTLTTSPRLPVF
Chain of Leucine-rich repeat serine/threonine-protein kinase 2 (Homo sapiens), Q5S007 [G2019S] (Q5S007 whole entry G2019S): as the sequence (Q5S007 whole entry) above, with G2019S counted along it
Chain of Serine/threonine-protein kinase B-raf (Homo sapiens), P15056 [V600E] (P15056 whole entry V600E): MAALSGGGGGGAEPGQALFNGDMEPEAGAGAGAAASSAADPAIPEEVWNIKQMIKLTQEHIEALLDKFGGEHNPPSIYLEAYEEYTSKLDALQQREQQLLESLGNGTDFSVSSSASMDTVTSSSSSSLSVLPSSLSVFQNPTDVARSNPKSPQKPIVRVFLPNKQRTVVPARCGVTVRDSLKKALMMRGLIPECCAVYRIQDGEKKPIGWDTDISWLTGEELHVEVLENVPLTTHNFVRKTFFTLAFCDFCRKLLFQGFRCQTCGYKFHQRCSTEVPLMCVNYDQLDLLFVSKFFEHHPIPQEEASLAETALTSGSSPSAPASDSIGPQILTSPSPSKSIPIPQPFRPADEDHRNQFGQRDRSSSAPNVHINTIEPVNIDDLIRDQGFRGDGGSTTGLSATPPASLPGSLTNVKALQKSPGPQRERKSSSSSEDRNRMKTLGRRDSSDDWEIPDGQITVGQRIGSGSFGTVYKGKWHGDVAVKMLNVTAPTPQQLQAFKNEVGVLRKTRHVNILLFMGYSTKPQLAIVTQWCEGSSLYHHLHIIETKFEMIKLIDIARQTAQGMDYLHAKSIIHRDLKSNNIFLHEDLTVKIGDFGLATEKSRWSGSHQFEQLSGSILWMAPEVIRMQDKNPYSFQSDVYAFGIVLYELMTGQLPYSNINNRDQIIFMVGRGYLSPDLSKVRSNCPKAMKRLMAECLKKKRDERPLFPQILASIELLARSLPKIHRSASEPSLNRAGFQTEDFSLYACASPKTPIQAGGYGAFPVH
Chain of Serine/threonine-protein kinase B-raf (Homo sapiens) (P15056 whole entry): as the sequence (P15056 whole entry V600E) above, with E600V counted along it

For `N#Cc1cccc(Nc2ncc(-c3ccccc3)o2)c1`, the inhibition in test [1] worked out at 6.8%; in test [2] it was 2.87%; in [3], 17.7%; in test [4], 0.3%; in test [5], 1.57%; in [6], 3.08%. Besides, the inhibition in test [7] is 3.51%; in [8], 3.18%; in test [9] it was 4.57%; in test [10] it was -1.08%; in test [11] it was -0.15%; in test [12], 2.82%. The inhibition in test [13] was 0.78%; in test [14] it was 1.01%; in [15], 2.11%; in test [16], 1.64%; in [17], 4.25%.
Take `O=C1Nc2ccccc2/C1=C1\CCc2cc(O)ccc21`: the inhibition in test [1] turned out to be 18.8%; in [2] it was 3.94%; in test [3] it was 13.6%; in test [4], 3.48%; in test [5] it was 7.74%; in test [6], 6.96%. Moreover, the inhibition in [7] was 9.83%; in test [8], 8.49%; in test [9], 8.96%; in test [10], 0.39%; in test [11], -4.27%; in [12], 0.67%. For the same compound, the inhibition is 5.31% in test [13]; 17.6% in test [14]; 66.3% in [15]; 22.1% in [16]; 63.6% in test [17].
Consider `Fc1ccc(Nc2nccc(-c3c(-c4ccc(C(F)(F)F)cc4)nn4ncccc34)n2)cc1F`, for which the inhibition in test [1] was 1.88%; in [2], -0.6%; in [3], 1.12%; in [4], 2.29%; in [5], 2.38%; in test [6], 3.42%. Besides, the inhibition is 6.75% in test [7]; 3.45% in test [8]; 6.03% in [9]; 4.84% in test [10]; 1.86% in test [11]; -4.78% in test [12]. In addition, the inhibition was found to be 1.81% in test [13]; 5.42% in [14]; 7.08% in test [15]; 5.93% in test [16]; 10.4% in test [17].
For the compound `COc1cc(N2CCN(C(C)C)CC2)ccc1Nc1nc(Nc2cccc(F)c2C(=O)O)c2cc[nH]c2n1`, the inhibition in test [1] came to 3.99%; in [2] it was 1.69%; in test [3], 8.64%; in [4], 2.69%; in [5], 7.8%; in test [6], 6.1%. For the same compound, the inhibition was found to be 7.89% in test [7]; 6.27% in test [8]; 7.5% in test [9]; 1.76% in test [10]; 0.19% in [11]; 2.04% in test [12]. In addition, the inhibition came out at 2.25% in test [13]; 6.61% in [14]; 16.3% in [15]; 19% in test [16]; 59.3% in test [17].
As for `OCCCNc1nccc(-c2c(-c3ccc(F)cc3)nn3cc(C(F)(F)F)ccc23)n1`, the inhibition in test [1] is 1.03%; in [2], 1.78%; in test [3], 1.85%; in test [4] it was 2.54%; in test [5] it was -1.3%; in test [6] it was 3.71%. The inhibition was 11.6% in [7]; 2.84% in test [8]; 9.93% in [9]; 0.53% in [10]; -7.33% in [11]; -1.58% in test [12]. The inhibition came to 1.48% in [13]; 5.02% in test [14]; 7.46% in test [15]; 2.62% in test [16]; 7.85% in test [17].
For the compound `CC(C)c1ccc(-c2cc(-c3c[nH]nc3-c3ccccn3)ccn2)cc1`, the inhibition in test [1] stood at 2.71%; in test [2], 0.42%; in test [3], 0.34%; in test [4] it was 1.32%; in test [5], 1.31%; in test [6], 0.6%. The inhibition in test [7] is 3.57%; in test [8] it was 0%; in test [9], 3.39%; in [10], 1.14%; in test [11] it was 1.4%; in test [12], 1.27%. The inhibition in test [13] was found to be 0.36%; in test [14], 2.9%; in [15] it was 4.8%; in [16] it was 1.2%; in test [17], 7.15%.
For the compound `N#Cc1ccc2c(-c3ccnc(NC4CC4)n3)c(-c3ccc(F)cc3)nn2c1`, the inhibition in test [1] was 0.69%; in test [2] it was 2.22%; in test [3], 3.79%; in [4], -2.8%; in [5], 1.15%; in test [6] it was 2.6%. Besides, the inhibition in test [7] was 5.81%; in test [8], 2.7%; in [9], 4.72%; in [10], -0.7%; in test [11], -2.54%; in test [12], 0.03%. In addition, the inhibition in test [13] was -0.5%; in test [14] it was 2.1%; in test [15] it was -2.22%; in test [16], 1.24%; in test [17], -0.08%.
With `COc1ccc2ncn(-c3cc(O[C@H](C)c4ccccc4C(F)(F)F)c(C(N)=O)s3)c2c1`, the inhibition was 2.75% in [1]; -2.36% in test [2]; 1.07% in test [3]; 2.16% in [4]; 2.62% in test [5]; -0.46% in test [6]. The inhibition was -2.23% in test [7]; -1.03% in test [8]; -0.82% in test [9]; -0.27% in test [10]; 0.1% in [11]; 1.48% in [12]. For the same compound, the inhibition was 0.87% in [13]; 4.72% in test [14]; 15.9% in test [15]; 5.16% in test [16]; 31% in test [17].
